# Reference: PubChem BioAssay (NCATS)
# A number with no mark means an inactive call. Inconclusive results are not listed. A call without a number means that no potency is given here. The source made the active and inactive calls. Calls come from the whole dose curve; as a rule, active = well fitted curve in the direction sought with a large enough effect; inconclusive = small, poorly fitted or top-dose-only effect, or another doubt; inactive = no such curve, though single readings can be large; an effect the other way counts as inactive or inconclusive.
# What was measured:
# [1] = target: Glutathione peroxidase 1 (Homo sapiens) (UniProt P07203); assay: Primary qHTS Assay for Inhibitors of Recombinant Selenoprotein Glutathione Peroxidase 1 (GPX1) (AID 1845191); note: nearly all actives have a fitted effect of over 65% in size; note: potency is the fitted concentration of half-maximal effect
# In short: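 GR-coupled readout: NADPH consumption tracked by fluorescence, ex 340/em 450 nm, at t=0 and after 15 min at RT. Final mix 10 nM GPX1, 1 mM GSH, 0.5 mM CHP, 0.5 mM NADPH, 100 nM GR, 0.01% BSA, following 30 min enzyme–compound preincubation.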
# [2] = target: Phospholipid hydroperoxide glutathione peroxidase GPX4 (Homo sapiens) (UniProt P36969); assay: Primary qHTS Assay for Inhibitors of Recombinant Selenoprotein Glutathione Peroxidase 4 (GPX4) (AID 1845192); note: nearly all actives have a fitted effect of over 65% in size; note: potency is the fitted concentration of half-maximal effect; for activity change, negative = inhibition: series mostly up to about 50 µM
# In short: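 Steps: GPX4 plus compound, 30 min RT; add GR/GSH/NADPH master mix; start with cumene hydroperoxide; read 340/450 nm fluorescence at 0 and 15 min. Finals were 200 nM GPX4, 1 mM GSH, 0.5 mM CHP, 0.5 mM NADPH, 100 nM GR.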
# [3] = target: Luciferin 4-monooxygenase (Photinus pyralis) (UniProt P08659); assay: Primary firefly luciferase (FLuc) qHTS assay for identification of artifact compounds. (AID 1845220); note: nearly all actives have a fitted effect of over 60% in size; for activity change, negative = inhibition: series mostly up to about 54 µM
# In short: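 D-luciferin and ATP (10 uM each, final) in Tris acetate buffer pH 7.6 were incubated with compounds for 15 min at room temperature. The reaction was started with 10 nM Photinus pyralis luciferase and luminescence read after 5 min. Percent inhibition was fitted to a 4-parameter Hill equation.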
# [4] = Primary fluorescence-based thiol-reactive (MSTI) qHTS assay for identification of artifact compounds. (AID 1845221); note: nearly all actives have a fitted effect of over 65% in size; note: potency is the fitted concentration of half-maximal effect;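 for activity change, negative = thiol reactive: series mostly up to about 54 µM; thiol-reactive compounds lower the probe fluorescence signal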
# In short: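 First, 4 uM MSTI in 2% DMSO/PBS pH 7.4 was dispensed; next, compounds were added; then plates sat 1 h at room temperature without light. Finally, emission at 598 nm was recorded.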
# [5] = test system: Nanoluciferase (engineered Oplophorus gracilirostris luciferase); assay: Primary Nanoluciferase (NLuc) qHTS assay for identification of artifact compounds. (AID 1845222); note: series mostly up to about 54 µM
# In short: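 Diluted conditioned medium from NLuc-expressing S16 cells treated with compounds for 15 min at room temperature, then Nano-Glo substrate added; luminescence read after 5 min. Percent inhibition versus no-enzyme and DMSO controls fitted to 4-parameter Hill equation.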
# Sequence of Glutathione peroxidase 1 (Homo sapiens) (P07203 whole entry, looked up): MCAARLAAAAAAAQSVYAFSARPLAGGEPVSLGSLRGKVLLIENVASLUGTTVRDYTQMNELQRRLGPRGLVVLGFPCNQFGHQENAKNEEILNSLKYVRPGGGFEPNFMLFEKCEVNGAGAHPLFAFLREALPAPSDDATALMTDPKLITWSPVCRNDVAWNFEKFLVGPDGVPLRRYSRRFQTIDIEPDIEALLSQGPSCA
# Sequence of Phospholipid hydroperoxide glutathione peroxidase GPX4 (Homo sapiens) (P36969 whole entry, looked up): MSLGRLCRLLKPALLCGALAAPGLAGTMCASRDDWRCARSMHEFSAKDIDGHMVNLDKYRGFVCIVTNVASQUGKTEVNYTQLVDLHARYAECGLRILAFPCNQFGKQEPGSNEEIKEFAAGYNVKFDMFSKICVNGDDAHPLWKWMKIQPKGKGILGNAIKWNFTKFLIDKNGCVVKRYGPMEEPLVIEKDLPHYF
smiles,measurement,setting,value
CCOc1cc2ncc(C#N)c(Nc3ccc(OCc4ccccn4)c(Cl)c3)c2cc1NC(=O)/C=C/CN(C)C,Potency,[1],inactive
same,Potency,[2],inactive
same,Potency,[3],inactive
same,Potency,[4],inactive
CC(C)(C)C(=O)OCOC(=O)[C@@H]1N2C(=O)[C@@H](N=CN3CCCCCC3)[C@H]2SC1(C)C,Potency,[1],inactive
same,Potency,[2],inactive
CC(=O)OCC(=O)[C@@]12OC3(CCCC3)O[C@@H]1C[C@H]1[C@@H]3CCC4=CC(=O)C=C[C@]4(C)[C@@]3(F)[C@@H](O)C[C@@]12C,Potency,[1],inactive
same,Potency,[2],inactive
C[C@@H]1CCN(C(=O)CC#N)C[C@@H]1N(C)c1ncnc2[nH]ccc12,Potency,[1],inactive
same,Potency,[2],inactive
CC[N+](CC)(CC)CCC(O)(c1ccccc1)C1CCCCC1 (centres undefined),Potency,[1],inactive
same,Potency,[2],inactive
C=C1CC[C@@H]2[C@](C)(CO)[C@H](O)CC[C@@]2(C)[C@@H]1C/C=C1/C(=O)OC[C@H]1O,Potency,[1],inactive
same,Potency,[2],inactive
CC(=O)Oc1cc(C)c(OC(C)=O)c2ccccc12,Potency,[1],inactive
same,Potency,[2],inactive
NCc1ccccc1CC(=O)N[C@@H]1C(=O)N2C(C(=O)O)=C(CSc3nnnn3CC(=O)O)CS[C@H]12,Potency,[1],5.08 µM (active)
same,Potency,[2],15.8 µM (active)
CC(C)N=c1cc2n(-c3ccc(Cl)cc3)c3ccccc3nc-2cc1Nc1ccc(Cl)cc1,Potency,[1],inactive
same,Potency,[2],inactive
Cc1nn(C)c2c1C(c1ccc(C(F)(F)F)cc1)C(C#N)=C(N)O2 (centres undefined),Potency,[1],inactive
same,Potency,[2],inactive
same,Potency,[3],inactive
same,Potency,[4],6.7 µM (active)
CC1(C)C(C=C(Cl)Cl)C1C(=O)OCc1cccc(Oc2ccccc2)c1 (centres undefined),Potency,[1],inactive
same,Potency,[2],inactive
CCCCC(=O)OCC(=O)[C@]1(O)Cc2c(O)c3c(c(O)c2[C@@H](O[C@H]2C[C@H](NC(=O)C(F)(F)F)[C@H](O)[C@H](C)O2)C1)C(=O)c1c(OC)cccc1C3=O,Potency,[1],inactive
same,Potency,[2],inactive
C[C@@H]1[C@H](O)[C@@H](C)/C=C/C=C\C=C\C=C\C=C\C=C\C=C\[C@H](O[C@@H]2O[C@H](C)[C@@H](O)[C@H](N)[C@@H]2O)C[C@@H]2O[C@](O)(C[C@@H](O)C[C@@H](O)[C@H](O)CC[C@@H](O)C[C@@H](O)CC(=O)O[C@H]1C)C[C@H](O)[C@H]2C(=O)O (stereo in doubt),Potency,[1],inactive
same,Potency,[2],inactive
CCCCCCCCCCCCCC[n+]1ccc(C)cc1,Potency,[1],inactive
same,Potency,[2],inactive
COC(=O)C1=C(C#N)NC(C)=C(C(=O)OC(C)C)C1c1cccc([N+](=O)[O-])c1 (centres undefined),Potency,[1],inactive
same,Potency,[2],inactive
Clc1cc(Cl)c(OCC#CI)cc1Cl,Potency,[1],inactive
same,Potency,[2],inactive
O=C(/C=C/c1c(C(=O)O)[nH]c2cc(Cl)cc(Cl)c12)Nc1ccccc1,Potency,[1],inactive
same,Potency,[2],inactive
same,Potency,[3],inactive
same,Potency,[4],inactive
CCCCS(=O)(=O)Nc1ncnc(OCCOc2ncc(Br)cn2)c1-c1ccc(Br)cc1,Potency,[1],inactive
same,Potency,[2],inactive
same,Potency,[3],inactive
same,Potency,[4],inactive
CC1(C)O[C@@H]2C[C@H]3[C@@H]4CCC5=CC(=O)C=C[C@]5(C)[C@H]4[C@@H](O)C[C@]3(C)[C@]2(C(=O)CO)O1,Potency,[1],inactive
same,Potency,[2],inactive
CC(=O)N(CC(C)C(=O)O)c1c(I)cc(I)c(N)c1I (centres undefined),Potency,[1],inactive
same,Potency,[2],inactive
CC(=O)OCC(=O)[C@@]1(O)CC[C@H]2[C@@H]3C[C@H](C)C4=CC(=O)C=C[C@]4(C)[C@H]3[C@@H](O)C[C@@]21C,Potency,[1],inactive
same,Potency,[2],inactive
NCc1ccc(OCCCc2sc(-c3ccc4c(c3)/C(=N/Nc3nc5ccccc5s3)CCC4)nc2C(=O)O)cc1,Potency,[1],inactive
same,Potency,[2],inactive
O=C(O)c1cc(O)c2c(c1)[O][Bi][O]2,outcome,[1],inactive [at 0.4 µM]
same,outcome,[2],inactive [at 0.409 µM]
CC(Oc1ccccc1)C(=O)N[C@@H]1C(=O)N2[C@@H]1SC(C)(C)[C@@H]2C(=O)O (some centres undefined),Potency,[1],inactive
same,Potency,[2],inactive
CCCCCCCCCCCC[n+]1ccc2ccccc2c1,Potency,[1],inactive
same,Potency,[2],inactive
CC[N+](C)(C)Cc1ccccc1Br,Potency,[1],inactive
same,Potency,[2],inactive
COC(=O)CCC(=O)CN,Potency,[1],inactive
same,Potency,[2],inactive
CC1(C)S[C@@H]2[C@H](NC(=O)C(C(=O)O)c3ccsc3)C(=O)N2[C@H]1C(=O)O (some centres undefined),Potency,[1],inactive
same,Potency,[2],inactive
CC1OC(OC2C(C)OC(OC3C(OC(=O)/C=C/c4ccc(O)cc4)C(CO)OC(OC4(COC(=O)/C=C/c5ccc(O)cc5)OC(CO)C(O)C4O)C3OC3OCC(O)(CO)C3O)C(O)C2O)C(O)C(O)C1O (centres undefined),Potency,[1],inactive
same,Potency,[2],inactive
same,"activity change, negative = inhibition",[3],-0.562% [at 11.6 µM]
same,"activity change, negative = thiol reactive",[4],1.76% [at 11.5 µM]
same,"activity, negative = inhibition",[5],0.249% [at 11.6 µM]
Clc1ccc2c(c1)C1=NCCN1c1c(-c3noc(C4CC4)n3)ncn1-2,Potency,[1],inactive
same,Potency,[2],inactive
same,Potency,[3],inactive
same,Potency,[4],inactive
same,Potency,[5],inactive
C=C1CC23CCC4[C@@](C)(CCC[C@@]4(C)C(=O)O)C2CCC1C3 (some centres undefined),Potency,[1],inactive
same,Potency,[2],inactive
same,Potency,[3],inactive
same,Potency,[4],inactive
same,Potency,[5],inactive
O=C(c1ccccn1)c1cnn2c(-c3ccncc3)ccnc12,Potency,[1],inactive
same,Potency,[2],inactive
same,Potency,[3],inactive
same,Potency,[4],inactive
same,Potency,[5],inactive
COc1ccc(C(=O)O[C@H]2CC(C)=CC[C@@]3(C)[C@@H](OC(C)=O)C[C@@](O)(C(C)C)[C@H]23)cc1,Potency,[1],inactive
same,Potency,[2],inactive
same,Potency,[3],inactive
same,Potency,[4],inactive
same,Potency,[5],inactive
O=C(NCC(=O)N1CC[C@H](NC2CCC(O)(c3ccc(-c4ncccn4)cn3)CC2)C1)c1cccc(C(F)(F)F)c1 (some centres undefined),Potency,[1],inactive
same,Potency,[2],inactive
same,Potency,[3],inactive
same,Potency,[4],inactive
same,Potency,[5],inactive
